The list is not random: actives were taken first. Their share in the collection is about 12%.
Sfp inh – Sfp phosphopantetheinyl transferase inhibition; Biochemical Sfp PPTase activity, qHTS; Potency, µM, for inactives: largest response in the series, negative = inhibition, actives largely listed as inhibitors; 3.5% of 310,000 active; AID 1490;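 further: the enzyme is Sfp with the accession as filed and its product quenches rhodamine fluorescence; 0% = enzyme reaction without inhibitor and -100% = no enzyme wells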
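Sfp 15 nM + cpd, 15 min RT; start w/ rhodamine-CoA 5 uM, BHQ-2-YbbR 12.5 uM (final); 50 mM Hepes pH 7.6, 10 mM MgCl2, 0.01% NP-40, 0.01% BSA; read 525/598 nm at 0 and 30 min.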
HP1b chromo inh – inhibitors of HP1-beta chromodomain binding to methylated histone tails; P83916; AlphaScreen HP1-beta / biotin-H3K9me3 peptide binding; Potency, µM (titrated, usually from 114 µM), without a hit: at the highest dose activity change, negative = inhibition, actives largely listed as inhibitors; 0.56% of 390,000 active; AID 540317; further: nearly all actives have a fitted effect of over 70% in size
Target sequence (P83916 whole entry, looked up): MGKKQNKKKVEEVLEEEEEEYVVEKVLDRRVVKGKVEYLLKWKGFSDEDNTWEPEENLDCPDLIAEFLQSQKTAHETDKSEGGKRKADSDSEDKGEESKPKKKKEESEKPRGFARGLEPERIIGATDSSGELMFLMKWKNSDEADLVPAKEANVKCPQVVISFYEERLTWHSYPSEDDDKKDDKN
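Compound inhibition of the preformed complex between 50 nM HP1-beta and 50 nM biotinylated H3K9me3 peptide was read by AlphaScreen. Buffer was PBS pH 7.4 with 0.01% Tween-20. Incubations ran 30 min at room temperature, with 10 ug/mL donor/acceptor beads.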
G9a block – inhibitors of human histone lysine methyltransferase G9a | Q96KQ7 | G9a H3K9 monomethylation, AlphaScreen, 2 h | Potency, µM (doses to about 102 µM), inactives show at the top dose activity, negative = inhibition, actives largely listed as inhibitors | 8.8% of 350,000 active; further: on the % scale 0 is the no-effect control and ±100 the full control effect; nearly all actives have a fitted effect of over 75% in size
Target sequence (Q96KQ7 913-1193 limits assumed): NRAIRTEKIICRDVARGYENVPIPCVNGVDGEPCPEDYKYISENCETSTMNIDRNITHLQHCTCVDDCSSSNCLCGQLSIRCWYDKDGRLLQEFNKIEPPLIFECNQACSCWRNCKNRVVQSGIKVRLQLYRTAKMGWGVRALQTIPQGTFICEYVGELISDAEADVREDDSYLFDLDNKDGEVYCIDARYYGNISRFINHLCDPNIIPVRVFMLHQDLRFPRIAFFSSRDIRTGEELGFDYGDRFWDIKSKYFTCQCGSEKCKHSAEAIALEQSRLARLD
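Step 1: enzyme (final 20 nM) with compound, 15 min RT. Step 2: substrate peptide 500 nM and SAM 20 uM, 2 h RT. Step 3: anti-H3K9me1 antibody and AlphaScreen beads, 10 min, then plate read.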
JMJD2A Tudor – inhibitors of human JMJD2A Tudor domain. 4.4% of 390,000 active. Potency, µM (series often up to 114 µM), for the others: top-dose activity change, negative = inhibition, most hits filed as inhibitors. AID 504339. AlphaScreen JMJD2A-Tudor / H3K4me3 peptide binding; further: on the % scale 0 is the no-effect control and ±100 the full control effect; nearly all actives have a fitted effect of over 50% in size
BAZ2B inh – BAZ2B (human) inhibition | Q9UIF8 | AlphaScreen BAZ2B-H3K14Ac peptide displacement | Potency, µM (highest dose often 114 µM), for inactives: at the highest dose activity change, negative = inhibition, usual class: inhibitors | 4.4% of 360,000 active | AID 504333; further: on the % scale 0 is the no-effect control and ±100 the full control effect; nearly all actives have a fitted effect of over 60% in size
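In this displacement format the biotinylated H3(5-23) peptide acetylated at Lys14 serves as ligand at 50 nM, with BAZ2B at 50 nM in PBS pH 7.4 containing 0.01% Tween-20. Donor and acceptor beads are 10 ug/mL final.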
Active calls of the source: *; ? = inconclusive; . = no result shown; ! = a repeat was not active; [ ] = dose if it differs, or a comment. The call rests on the fitted dose curve; in most records, active means well fitted curve in the direction sought with a large enough effect; inconclusive means small, poorly fitted or top-dose-only effect, or another doubt; inactive means no such curve, though single readings can be large; an effect the other way counts as inactive or inconclusive. Potency means the concentration at half of the fitted maximal effect.

SMILES | Sfp inh | HP1b chromo inh | G9a block | JMJD2A Tudor | BAZ2B inh
O=C(N/N=C/c1c(O)n(Cc2ccccc2)c(=O)[nH]c1=O)c1ccccc1O | 0% | 12% | ? | ? | ?
CCC(=O)Nc1ccc(C(=O)OCc2ccccc2Cl)cc1 | 0% | 61% | 24%[59 µM] | 7% | 3%
Cc1cccc2c1=NC(=O)/C(=C/c1c(O)[nH]c(=O)[nH]c1=O)C=2 | 50µM* | 9% | 10µM* | -21% | ?
C[C@]12CC[C@@H]3[C@@H](CCC4=CC(=O)CC[C@@H]43)[C@@H]1CC[C@@H]2OC(=O)CCc1ccccc1 | ? | . | 29%[59 µM] | . | .
NC(=O)CI | . | . | 2.4µM* | . | .
CN1CCC2(CC1)NC(=O)c1ccccc1N2 | -6% | 55% | 9%[59 µM] | -8% | -2%
COc1ccc(/C=C2\C(=O)NC(=O)N(Cc3ccccc3)C2=O)c(OC)c1OC | 35µM* | 17% | . | -14% | -16%
O=C(c1ccco1)N1CCN(C(=O)c2ccc(COc3ccc(Cl)cc3Cl)o2)CC1 | . | -20% | . | 89µM* | .
O=C1Nc2ccccc2C2(CCN(CCc3ccc(C(F)(F)F)cc3)CC2)O1 | -13% | . | . | . | .
C/C(CC(=O)Nc1cc(C)ccn1)=N\NC(=O)c1ccncc1 | -13% | 25% | ? | -1% | ?
Nn1c(Cc2cccc3ccccc23)n[nH]c1=S | 7.1µM* | ? | 3.5µM* | 10µM* | -34%
COc1ccc(NC(=O)CSc2oc(-c3cccs3)nc2S(=O)(=O)c2ccccc2)c(OC)c1 | . | ? | ? | ? | -19%
CCc1ccc(-n2c(O)c(/C=N/N3CCCCC3c3cccnc3)c(=O)[nH]c2=O)cc1 (stereo not drawn) | 5% | 58% | 6%[59 µM] | -15% | -8%
Cc1cc(OCC(=O)N2CCCN(C)CC2)ccc1Cl | 1% | 25% | 4% | -10% | 2%
Clc1ccc(CO[C@@H](Cn2ccnc2)c2ccc(Cl)cc2Cl)cc1 | 10% | . | ? | . | .
CN1C(=O)N(C)C(=O)C2(Cc3cc([N+](=O)[O-])ccc3N(C)C2)C1=O | 20% | 30% | 0% | -1% | -6%
O=C1CC(=O)N(c2ccccc2F)C(=O)N1 | ? | 26% | ? | -8% | -3%
COc1ccc(CCCc2nnc(SCC(=O)Nc3ccc(C)c(C)c3)o2)cc1 | 2% | 3% | 22µM* | ? | -26%
Cc1ccc(N)c(C(=O)c2ccccc2)c1 | 5% | -13% | ? | ? | ?
CCOC(=O)c1ccc(N=C(C)c2c(O)[nH]c(=O)[nH]c2=O)cc1 | -24% | 12% | . | -10% | -11%
CC(C)[C@@]1(NC(=O)[C@@H]2C=C3c4cccc5[nH]cc(c45)C[C@H]3N(C)C2)O[C@@]2(O)[C@@H]3CCCN3C(=O)[C@H](Cc3ccccc3)N2C1=O | ? | . | 8.9µM* | . | -35%
COC(=O)[C@@]1(Cc2ccc(F)cc2)[C@H]2c3cc(C(=O)N(C)C)[nH]c3C[C@H]2CN1C(=O)c1ccccc1 | -25% | 10% | ? | -20% | 50µM*
C=C(CC1(CNP(=O)(c2ccccc2)c2ccccc2)CC1)c1ccccc1 | 13% | . | . | . | .
COc1ccc2c(c1O)-c1cc(O)cc3c1[C@@H](C2)N(C)CC3 | -3% | . | ? | . | .
COc1ccc2[nH]cc(CCN=C(NC(=O)c3ccccc3OC)Nc3nc(C)cc(C)n3)c2c1 | . | -4% | ? | ? | 25µM*
SMILES | Sfp inh | HP1b chromo inh | G9a block | JMJD2A Tudor | BAZ2B inh
O=S(=O)(O)c1cc(O)ccc1O | -3% | ? | 10µM* | 79µM* | 3%
COc1ccccc1NC(=O)Oc1cccc(OC(=O)c2ccccc2)c1 | 7% | 25% | 71µM* | -13% | -9%
CCn1cc(C(=O)O)c(=O)c2cc(F)c(N3CCNCC3)cc21 | -5% | . | 8.9µM*! | . | -8%
O=C1NC(=O)C(=Cc2ccccc2OCCOc2ccc([N+](=O)[O-])cc2)C(=O)N1 | 50µM* | 26% | 16µM* | 89µM* | ?
C[C@]12C=CC(=O)C=C1CCC1C2=CC[C@]2(C)[C@@H](C(=O)CN3CCN(c4cc(N5CCCC5)nc(N5CCCC5)n4)CC3)CC[C@@H]12 (stereo partly drawn) | . | . | 40µM* | . | .
N#CC(C#N)=Cc1cc(O)c(O)c(O)c1 | 50µM* | . | 8.9µM* | . | .
S=c1nc(-c2ccccc2)n(-c2ccccc2)[nH]1 | 2% | -9% | 2.8µM* | 3.5µM* | -14%
CNC(=O)OCCc1n(C)cc[n+]1C | -6% | 10% | 14µM* | -17% | 0%
CCOC(=O)C1(c2ccccc2)Oc2ccccc2C(c2ccc(OC)cc2)=C1C(=O)OC (stereo not drawn) | -8% | 30% | 22µM* | -18% | .
COCc1[nH]nc2c1C(c1ccccc1F)C(C#N)=C(N)O2 (stereo not drawn) | 11% | 31% | -10% | -9% | 18%
CC(C)=CCCC1(C)C=Cc2c(O)c3c(c(CC=C(C)C)c2O1)OC12C(=CC4CC1C(C)(C)OC2(C/C=C(/C)C(=O)O)C4O)C3=O (stereo not drawn) | 50µM* | . | . | . | .
Cc1ccc(OCCOc2cccc(C=C3C(=O)NC(=O)NC3=O)c2)cc1 | 63µM* | 15% | ? | ? | ?
CC1=C2C(=O)C3C(CC=C4C[C@@H](O)CC[C@@]43C)[C@@H]2CC[C@]12O[C@@H]1C[C@H](C)CN[C@H]1C2C (stereo partly drawn) | 4% | . | . | . | .
Cc1cc(/C=C2\C(=O)NC(=O)N(c3cccc(Br)c3)C2=O)c(C)n1C | 2% | 26% | 22%[59 µM] | -11% | 4%
COc1ccc(Cn2c(O)c(/C=N/NC(=O)c3ccccc3O)c(=O)[nH]c2=O)cc1 | ? | 27% | -2%[59 µM] | 71µM* | 50µM*
CN1C(=O)NC(=O)[C@]2(Cc3ccccc3N3CCN(c4ccccc4)CC32)C1=O (stereo partly drawn) | -17% | 11% | 3.2µM* | -33% | -28%
Cc1cccc(N2CCN(C(=O)CCCCn3c(=O)[nH]c4ccsc4c3=O)CC2)c1C | . | -1% | -29%[59 µM] | -33% | ?
COc1cc(C(=O)N/N=C/c2ccc(OC(=O)N3CCOCC3)cc2)cc(OC)c1OC | -5% | 7% | ? | -18% | -1%
N#CC1c2ccccc2-n2nncc2CN1S(=O)(=O)c1cc(Cl)cc(Cl)c1 (stereo not drawn) | . | 28% | . | 89µM* | .
N[C@@H](CCCCP(=O)(O)O)C(=O)O | -7% | . | . | . | .
O=c1[nH]c(=S)n(-c2cccc(Cl)c2)c(O)c1/C=N/N1CCOCC1 | -13% | 46% | ? | -20% | -24%
CC[C@@]1(O)C(=O)OCc2c1cc1n(c2=O)Cc2cc3c(NC(=O)CN)cccc3nc2-1 | 56µM* | 41% | ? | -22% | ?
COC(=O)Cn1cc(/C=C2\C(=O)NC(=O)N(c3ccc(OC)cc3)C2=O)c2ccccc21 | -23% | -5% | 28%[0.501 µM] | 4% | -4%
COc1cc(C2c3cc4c(cc3C(O)C3COC(=O)C23)OCO4)cc(OC)c1O (stereo not drawn) | -9% | . | -32%[2.33 µM] | . | .

Source: PubChem
